Source: PubChem BioAssay AID1159580 (chemical genetic matrix, 2015)
In all, about 5,500 compounds went through this assay and about 2,000 (36%) were called active. Another 18% or so got no clear call; they are omitted. Cut-off read from the data, not from the text of the source: active = normalized growth mostly below about 0.91 (no sharp cut-off); inconclusive = no clear call, values can overlap the other calls; inactive = mostly above about 0.92. Some of the results follow.

Experiment: chemical genetic growth profiling, strain panel (AID 1159580);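 note: tested at 20 µM; growth read once vehicle control cultures reached saturation at 30 °C; 1 = growth at the plate median or of vehicle wells; lower values mean less growth of the strain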
Conditions: growth OD

Measured: normalized growth

CCCc1cc(=O)[nH]c(=S)[nH]1
inactive: S. cerevisiae deletion strains, locus YJR075W, strain HOC1, stronger effect = lower value 1.02 | S. cerevisiae deletion strains, locus YKL009W, strain mrt4, stronger effect = lower value 0.994 | S. cerevisiae deletion strains, locus YKL068W, stronger effect = lower value 1 | S. cerevisiae deletion strains, locus YKL085W, strain MDH1 (second series), stronger effect = lower value 1 | S. cerevisiae deletion strains, locus YKL085W, strain MDH1, stronger effect = lower value 1 | S. cerevisiae deletion strains, locus YKL160W, strain elf1, stronger effect = lower value 1.03 | S. cerevisiae deletion strains, locus YKL190W, strain CNB1, stronger effect = lower value 1 | S. cerevisiae deletion strains, locus YKR001C, strain vps1, stronger effect = lower value 1 | S. cerevisiae deletion strains, locus YKR026C, strain gcn3, stronger effect = lower value 1.01 | S. cerevisiae deletion strains, locus YKR091W, strain srl3, stronger effect = lower value 1.01 | S. cerevisiae deletion strains, locus YLL001W, strain dnm1, stronger effect = lower value 1.01 | S. cerevisiae deletion strains, locus YLL026W, stronger effect = lower value 1.02 | S. cerevisiae deletion strains, locus YLL041C, strain sdh2, stronger effect = lower value 1.03 | S. cerevisiae deletion strains, locus YLR027C, strain aat2, stronger effect = lower value 1.01 | S. cerevisiae deletion strains, locus YLR039C, strain RIC1, stronger effect = lower value 1.03 | S. cerevisiae deletion strains, locus YLR058C, strain SHM2, stronger effect = lower value 1.02 | S. cerevisiae deletion strains, locus YLR102C, strain apc9, stronger effect = lower value 0.992 | S. cerevisiae deletion strains, locus YLR113W, strain HOG1, stronger effect = lower value 0.989 | S. cerevisiae deletion strains, locus YLR221C, strain rsa3, stronger effect = lower value 1.02 | S. cerevisiae deletion strains, locus YLR258W, strain gsy2, stronger effect = lower value 1.01 | S. cerevisiae deletion strains, locus YLR262C, strain YPT6 (second series), stronger effect = lower value 1.02 | S. cerevisiae deletion strains, locus YLR262C, strain YPT6, stronger effect = lower value 1.04 | S. cerevisiae deletion strains, locus YLR268W, strain sec22, stronger effect = lower value 1.01 | S. cerevisiae deletion strains, locus YLR320W, strain mms22, stronger effect = lower value 1.03 | S. cerevisiae deletion strains, locus YLR330W, strain CHS5, stronger effect = lower value 1.02 | S. cerevisiae deletion strains, locus YLR342W, strain FKS1 (second series), stronger effect = lower value 1 | S. cerevisiae deletion strains, locus YLR342W, strain FKS1, stronger effect = lower value 1.03 | S. cerevisiae deletion strains, locus YLR357W, strain rsc2, stronger effect = lower value 1.05 | S. cerevisiae deletion strains, locus YLR370C, strain arc18, stronger effect = lower value 1.01 | S. cerevisiae deletion strains, locus YLR371W, strain rom2, stronger effect = lower value 0.994 | S. cerevisiae deletion strains, locus YLR384C, strain iki3, stronger effect = lower value 1.03 | S. cerevisiae deletion strains, locus YLR418C, strain cdc73, stronger effect = lower value 1 | S. cerevisiae deletion strains, locus YML016C, strain PPZ1, stronger effect = lower value 1.01 | S. cerevisiae deletion strains, locus YML032C, strain rad52, stronger effect = lower value 0.989 | S. cerevisiae deletion strains, locus YML120C, strain ndi1, stronger effect = lower value 1 | S. cerevisiae deletion strains, locus YML124C, strain tub3, stronger effect = lower value 0.996 | S. cerevisiae deletion strains, locus YMR058W, strain fet3, stronger effect = lower value 1 | S. cerevisiae deletion strains, locus YMR078C, strain ctf18, stronger effect = lower value 1 | S. cerevisiae deletion strains, locus YMR125W, strain sto1, stronger effect = lower value 1.03 | S. cerevisiae deletion strains, locus YMR129W, stronger effect = lower value 1.02 | S. cerevisiae deletion strains, locus YMR205C, strain PFK2, stronger effect = lower value 1.03 | S. cerevisiae deletion strains, locus YMR223W, strain ubp8, stronger effect = lower value 0.974 | S. cerevisiae deletion strains, locus YMR231W, strain pep5, stronger effect = lower value 1.02 | S. cerevisiae deletion strains, locus YMR263W, strain SAP30, stronger effect = lower value 1.02 | S. cerevisiae deletion strains, locus YMR307W, strain GAS1, stronger effect = lower value 1.07 | S. cerevisiae deletion strains, locus YNL067W, strain RPL9B, stronger effect = lower value 1.02 | S. cerevisiae deletion strains, locus YNL071W, strain lat1, stronger effect = lower value 1 | S. cerevisiae deletion strains, locus YNL128W, strain TEP1, stronger effect = lower value 1.02 | S. cerevisiae deletion strains, locus YNL153C, strain GIM3, stronger effect = lower value 1.02 | S. cerevisiae deletion strains, locus YNL183C, strain NPR1, stronger effect = lower value 0.966 | S. cerevisiae deletion strains, locus YNL209W, strain ssb2, stronger effect = lower value 1.02 | S. cerevisiae deletion strains, locus YNL233W, strain BNI4, stronger effect = lower value 1.02 | S. cerevisiae deletion strains, locus YNL248C, strain rpa49, stronger effect = lower value 1.03 | S. cerevisiae deletion strains, locus YNL250W, strain rad50, stronger effect = lower value 0.994 | S. cerevisiae deletion strains, locus YNL271C, strain bni1, stronger effect = lower value 1 | S. cerevisiae deletion strains, locus YNL298W, strain CLA4, stronger effect = lower value 1.01 | S. cerevisiae deletion strains, locus YNL307C, strain MCK1, stronger effect = lower value 0.998 | S. cerevisiae deletion strains, locus YNL322C, strain KRE1 (second series), stronger effect = lower value 1.02 | S. cerevisiae deletion strains, locus YNL322C, strain KRE1, stronger effect = lower value 1.01 | S. cerevisiae deletion strains, locus YNR049C, strain mso1, stronger effect = lower value 1.01 | S. cerevisiae deletion strains, locus YNR052C, strain pop2, stronger effect = lower value 0.991 | S. cerevisiae deletion strains, locus YOL006C, strain TOP1, stronger effect = lower value 1.04 | S. cerevisiae deletion strains, locus YOL012C, strain htz1 0.884 | S. cerevisiae deletion strains, locus YOL147C, strain pex11, stronger effect = lower value 0.996 | S. cerevisiae deletion strains, locus YOR001W, strain rrp6, stronger effect = lower value 1.02 | S. cerevisiae deletion strains, locus YOR061W, strain CKA2, stronger effect = lower value 1.01 | S. cerevisiae deletion strains, locus YOR069W, strain VPS5, stronger effect = lower value 0.999 | S. cerevisiae deletion strains, locus YOR070C, strain gyp1, stronger effect = lower value 1.02 | S. cerevisiae deletion strains, locus YOR080W, strain dia2, stronger effect = lower value 1.03 | S. cerevisiae deletion strains, locus YOR083W, strain WHI5, stronger effect = lower value 0.996 | S. cerevisiae deletion strains, locus YOR106W, strain vam3, stronger effect = lower value 1.02 | S. cerevisiae deletion strains, locus YOR136W, strain idh2, stronger effect = lower value 0.979 | S. cerevisiae deletion strains, locus YOR144C, strain elg1, stronger effect = lower value 0.999 | S. cerevisiae deletion strains, locus YOR184W, strain ser1, stronger effect = lower value 0.98 | S. cerevisiae deletion strains, locus YOR231W, strain MKK1, stronger effect = lower value 0.993 | S. cerevisiae deletion strains, locus YOR265W, strain rbl2, stronger effect = lower value 1.01 | S. cerevisiae deletion strains, locus YOR270C, strain vph1, stronger effect = lower value 1.1 | S. cerevisiae deletion strains, locus YOR290C, strain snf2, stronger effect = lower value 1.03 | S. cerevisiae deletion strains, locus YOR316C, strain cot1, stronger effect = lower value 0.993 | S. cerevisiae deletion strains, locus YPL051W, strain arl3, stronger effect = lower value 1.02 | S. cerevisiae deletion strains, locus YPL055C, strain LGE1, stronger effect = lower value 1.03 | S. cerevisiae deletion strains, locus YPL078C, strain atp4, stronger effect = lower value 1.02 | S. cerevisiae deletion strains, locus YPL106C, strain sse1, stronger effect = lower value 1.04 | S. cerevisiae deletion strains, locus YPL240C, strain hsp82, stronger effect = lower value 1.01 | S. cerevisiae deletion strains, locus YPL256C, strain CLN2, stronger effect = lower value 1.02 | S. cerevisiae deletion strains, locus YPR119W, strain clb2, stronger effect = lower value 0.99 | S. cerevisiae deletion strains, locus YPR141C, strain kar3, stronger effect = lower value 0.992 | S. cerevisiae deletion strains, locus YPR163C, strain tif3, stronger effect = lower value 0.992 | S. cerevisiae deletion strains, locus YPR167C, strain met16, stronger effect = lower value 0.983 | S. cerevisiae deletion strains, strain wtn01, stronger effect = lower value 0.997 | S. cerevisiae strains, strain wild type, stronger effect = lower value 1.01
